# From the supplement of paper PMC8728848
# Shown is part of a subset that was picked to be rich in the strongest signals.
# How the values were obtained:
# Assay in all cases: glycan array binding signal (z-score within array); higher = stronger binding
# Conditions in all cases: glycan notation: IUPAC condensed, linker removed
# Fuc(a1-2)Gal = molecular target: Fuc(a1-2)Gal
# Outline: (§1)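 The binding signal is a Z-score computed within each array. Data were drawn from 3228 arrays in the Consortium for Functional Glycomics database, restricted to those with a known protein sequence. Scores were averaged over arrays of the same protein sequence at different concentrations or buffers, and over linkers, and negative values can be taken as non-binding.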
# Fuc(a1-2)Gal(b1-3)GalNAc = molecular target: Fuc(a1-2)Gal(b1-3)GalNAc
# Outline: as §1
# [1] = molecular target: Fuc(a1-2)Gal(b1-4)GlcNAc(b1-2)Man(a1-3)[Fuc(a1-2)Gal(b1-4)GlcNAc(b1-2)Man(a1-6)]Man(b1-4)GlcNAc(b1-4)[Fuc(a1-6)]GlcNAc
# Outline: as §1
# Fuc(a1-2)[Gal(a1-3)]Gal = molecular target: Fuc(a1-2)[Gal(a1-3)]Gal
# Outline: as §1
# [2] = molecular target: Fuc(a1-2)[Gal(a1-3)]Gal(b1-3)GlcNAc(b1-2)Man(a1-3)[Fuc(a1-2)[Gal(a1-3)]Gal(b1-3)GlcNAc(b1-2)Man(a1-6)]Man(b1-4)GlcNAc(b1-4)GlcNAc
# Outline: as §1
# [3] = molecular target: Fuc(a1-2)[GalNAc(a1-4)]Gal(b1-4)GlcNAc
# Outline: as §1
# Gal(b1-3)Gal = molecular target: Gal(b1-3)Gal
# Outline: as §1
# Gal(b1-3)Gal(b1-4)GlcNAc = molecular target: Gal(b1-3)Gal(b1-4)GlcNAc
# Outline: as §1
# Gal(b1-3)GalNAc = molecular target: Gal(b1-3)GalNAc
# Outline: as §1
# Gal(b1-3)GalNAc(b1-3)Gal = molecular target: Gal(b1-3)GalNAc(b1-3)Gal
# Outline: as §1
# [4] = molecular target: Gal(b1-3)GalNAc(b1-4)Gal(b1-4)Glc
# Outline: as §1
# [5] = molecular target: Gal(b1-3)GalNAc(b1-4)[Neu5Ac(a2-3)]Gal(b1-4)Glc
# Outline: as §1
# [6] = molecular target: Gal(b1-3)GlcNAc(b1-2)Man(a1-3)[GlcNAc(b1-4)][Gal(b1-3)GlcNAc(b1-2)Man(a1-6)]Man(b1-4)GlcNAc(b1-4)GlcNAc
# Outline: as §1
# [7] = molecular target: Gal(b1-3)[Neu5Ac(a2-6)]GalNAc
# Outline: as §1
# [8] = molecular target: Gal(b1-3)[Neu5Ac(a2-6)]GlcNAc(b1-4)Gal(b1-4)Glc
# Outline: as §1
# [9] = molecular target: Gal(b1-4)GalNAc(a1-3)[Fuc(a1-2)]Gal(b1-4)GlcNAc
# Outline: as §1
# Gal(b1-4)Glc6S = molecular target: Gal(b1-4)Glc6S
# Outline: as §1
# [10] = molecular target: Gal(b1-4)GlcNAc(b1-2)Man(a1-6)[Man(a1-3)]Man(b1-4)GlcNAc(b1-4)GlcNAc
# Outline: as §1
# [11] = molecular target: Gal(b1-4)GlcNAc(b1-3)Gal(b1-3)GlcNAc
# Outline: as §1
# [12] = molecular target: Gal(b1-4)GlcNAc(b1-3)Gal(b1-4)Glc
# Outline: as §1
# [13] = molecular target: Gal(b1-4)GlcNAc(b1-3)Gal(b1-4)GlcNAc(b1-2)[Gal(b1-4)GlcNAc(b1-3)Gal(b1-4)GlcNAc(b1-6)]Man(a1-6)[Gal(b1-4)GlcNAc(b1-3)Gal(b1-4)GlcNAc(b1-2)Man(a1-3)]Man(b1-4)GlcNAc(b1-4)[Fuc(a1-6)]GlcNAc
# Outline: as §1
# [14] = molecular target: Gal(b1-4)GlcNAc(b1-3)Gal(b1-4)GlcNAc(b1-3)Gal(b1-4)GlcNAc(b1-2)[Gal(b1-4)GlcNAc(b1-3)Gal(b1-4)GlcNAc(b1-3)Gal(b1-4)GlcNAc(b1-6)]Man(a1-6)[Gal(b1-4)GlcNAc(b1-3)Gal(b1-4)GlcNAc(b1-3)Gal(b1-4)GlcNAc(b1-2)Man(a1-3)]Man(b1-4)GlcNAc(b1-4)[Fuc(a1-6)]GlcNAc
# Outline: as §1
# [15] = molecular target: Gal(b1-4)GlcNAc(b1-6)Gal(b1-4)GlcNAc
# Outline: as §1
# [16] = molecular target: Gal(b1-4)GlcNAc(b1-6)[Gal(b1-3)]GalNAc
# Outline: as §1
# Gal(b1-6)Gal = molecular target: Gal(b1-6)Gal
# Outline: as §1
# Gal3S(b1-4)GlcNAc = molecular target: Gal3S(b1-4)GlcNAc
# Outline: as §1
# [17] = molecular target: Gal3S(b1-4)[Fuc(a1-3)]GlcNAc6S
# Outline: as §1
# Gal6P(b1-4)GlcNAc = molecular target: Gal6P(b1-4)GlcNAc
# Outline: as §1
# Gal6S(b1-3)GlcNAc6S = molecular target: Gal6S(b1-3)GlcNAc6S
# Outline: as §1
# [18] = molecular target: GalNAc(a1-3)GalNAc(b1-3)Gal(a1-4)Gal(b1-4)GlcNAc
# Outline: as §1
# [19] = molecular target: GlcA3S(b1-3)Gal(b1-4)GlcNAc(b1-2)Man
# Outline: as §1
# [20] = molecular target: GlcNAc(b1-3)Gal(b1-4)GlcNAc(b1-6)[Gal(b1-3)]GalNAc
# Outline: as §1
# Man(a1-2)Man(a1-3)Man = molecular target: Man(a1-2)Man(a1-3)Man
# Outline: as §1
# [21] = molecular target: Man(a1-3)[Man(a1-6)]Man(b1-4)GlcNAc(b1-4)[Fuc(a1-6)]GlcNAc
# Outline: as §1
# Man(b1-4)GlcNAc = molecular target: Man(b1-4)GlcNAc
# Outline: as §1
# [22] = molecular target: Neu5Ac(a2-3)Gal(b1-3)GlcNAc(b1-2)Man(a1-3)[Neu5Ac(a2-3)Gal(b1-3)GlcNAc(b1-2)Man(a1-6)]Man(b1-4)GlcNAc(b1-4)GlcNAc
# Outline: as §1
# [23] = molecular target: Neu5Ac(a2-3)Gal(b1-3)GlcNAc(b1-6)GalNAc
# Outline: as §1
# [24] = molecular target: Neu5Ac(a2-3)Gal(b1-4)GlcNAc(b1-3)Gal
# Outline: as §1
# [25] = molecular target: Neu5Ac(a2-3)Gal(b1-4)GlcNAc(b1-3)Gal(b1-4)GlcNAc(b1-2)Man(a1-3)[Neu5Ac(a2-3)Gal(b1-4)GlcNAc(b1-3)Gal(b1-4)GlcNAc(b1-2)Man(a1-6)]Man(b1-4)GlcNAc(b1-4)GlcNAc
# Outline: as §1
# [26] = molecular target: Neu5Ac(a2-3)Gal(b1-4)GlcNAc(b1-6)[Gal(b1-3)]GalNAc
# Outline: as §1
# [27] = molecular target: Neu5Ac(a2-3)Gal(b1-4)[Fuc(a1-3)]GlcNAc(b1-2)Man
# Outline: as §1
# [28] = molecular target: Neu5Ac(a2-3)Gal(b1-4)[Fuc(a1-3)]GlcNAc(b1-3)Gal(b1-4)GlcNAc
# Outline: as §1
# [29] = molecular target: Neu5Ac(a2-3)[Neu5Ac(a2-6)]GalNAc
# Outline: as §1
# [30] = molecular target: Neu5Ac(a2-6)Gal(b1-4)GlcNAc(b1-2)Man(a1-3)[GlcNAc(b1-4)][Neu5Ac(a2-6)Gal(b1-4)GlcNAc(b1-2)Man(a1-6)]Man(b1-4)GlcNAc(b1-4)GlcNAc
# Outline: as §1
# [31] = molecular target: Neu5Ac(a2-6)Gal(b1-4)GlcNAc(b1-2)Man(a1-6)[Gal(b1-4)GlcNAc(b1-2)Man(a1-3)]Man(b1-4)GlcNAc(b1-4)GlcNAc
# Outline: as §1
# [32] = molecular target: Neu5Ac(a2-6)Gal(b1-4)GlcNAc(b1-3)Gal(b1-4)GlcNAc(b1-3)Gal(b1-4)GlcNAc
# Outline: as §1
# [33] = molecular target: Neu5Ac(a2-6)Gal(b1-4)GlcNAc(b1-3)Gal(b1-4)[Fuc(a1-3)]GlcNAc(b1-3)Gal(b1-4)[Fuc(a1-3)]GlcNAc
# Outline: as §1
# [34] = molecular target: Neu5Ac(a2-6)Gal(b1-4)GlcNAc6S
# Outline: as §1
# [35] = molecular target: Neu5Ac(b2-6)Gal(b1-4)GlcNAc
# Outline: as §1
# [36] = molecular target: Neu5Gc(a2-8)Neu5Gc(a2-6)Gal(b1-4)GlcNAc
# Outline: as §1
binder,measurement,setting,value
Epa1 (Candida glabrata) (protein) MGSSHHHHHHSSGLVPRGSHMTSSNDISLASKDPTTFPLGCSPDITTPKKGLSMELYSYDFRKKGSYPCWDAAYLDPNYPRTGYKSHRLLAKVDGVTGNINFYYHATKGCTPQLGHLPASYNYPKPLTMTNFTMLLYGYFRPKVTGFHTFTISADDLLFVNFGAGNAFDCCRRDSSADHFGNYQAYAIWGSKTAKDELTVHLDAGVYYPIRLFYNNREYDGALSFTFKTESNENTVSDFSEYFFSLDDTEEGCPGLISYD,glycan array binding signal (z-score),Fuc(a1-2)Gal,-0.506
same,glycan array binding signal (z-score),Fuc(a1-2)Gal(b1-3)GalNAc,-0.25
same,glycan array binding signal (z-score),[1],-0.2
same,glycan array binding signal (z-score),Fuc(a1-2)[Gal(a1-3)]Gal,-0.213
same,glycan array binding signal (z-score),[2],-0.325
same,glycan array binding signal (z-score),[3],-0.299
same,glycan array binding signal (z-score),Gal(b1-3)Gal,3.63
same,glycan array binding signal (z-score),Gal(b1-3)Gal(b1-4)GlcNAc,8.5
same,glycan array binding signal (z-score),Gal(b1-3)GalNAc,3.51
same,glycan array binding signal (z-score),Gal(b1-3)GalNAc(b1-3)Gal,6.23
same,glycan array binding signal (z-score),[4],9.89
same,glycan array binding signal (z-score),[5],4.04
same,glycan array binding signal (z-score),[6],0.171
same,glycan array binding signal (z-score),[7],4.22
same,glycan array binding signal (z-score),[8],-0.213
same,glycan array binding signal (z-score),[9],-0.197
same,glycan array binding signal (z-score),Gal(b1-4)Glc6S,0.304
same,glycan array binding signal (z-score),[10],-0.169
same,glycan array binding signal (z-score),[11],-0.155
same,glycan array binding signal (z-score),[12],0.551
same,glycan array binding signal (z-score),[13],3.08
same,glycan array binding signal (z-score),[14],3.06
same,glycan array binding signal (z-score),[15],3.12
same,glycan array binding signal (z-score),[16],4.02
same,glycan array binding signal (z-score),Gal(b1-6)Gal,0.429
same,glycan array binding signal (z-score),Gal3S(b1-4)GlcNAc,-0.442
same,glycan array binding signal (z-score),[17],-0.394
same,glycan array binding signal (z-score),Gal6P(b1-4)GlcNAc,-0.272
same,glycan array binding signal (z-score),Gal6S(b1-3)GlcNAc6S,-0.014
same,glycan array binding signal (z-score),[18],-0.312
same,glycan array binding signal (z-score),[19],-0.3
same,glycan array binding signal (z-score),[20],1.03
same,glycan array binding signal (z-score),Man(a1-2)Man(a1-3)Man,-0.318
same,glycan array binding signal (z-score),[21],-0.271
same,glycan array binding signal (z-score),Man(b1-4)GlcNAc,-0.281
same,glycan array binding signal (z-score),[22],-0.325
same,glycan array binding signal (z-score),[23],-0.293
same,glycan array binding signal (z-score),[24],-0.288
same,glycan array binding signal (z-score),[25],-0.257
same,glycan array binding signal (z-score),[26],1.45
same,glycan array binding signal (z-score),[27],-0.346
same,glycan array binding signal (z-score),[28],-0.214
same,glycan array binding signal (z-score),[29],-0.328
same,glycan array binding signal (z-score),[30],-0.32
same,glycan array binding signal (z-score),[31],-0.14
same,glycan array binding signal (z-score),[32],-0.267
same,glycan array binding signal (z-score),[33],-0.272
same,glycan array binding signal (z-score),[34],-0.335
same,glycan array binding signal (z-score),[35],-0.248
same,glycan array binding signal (z-score),[36],-0.309
